In PubChem BioAssay AID686978 (National Center for Advancing Translational Sciences (NCATS), 2013) one finds Potency data, which are given here for 67 compounds.

Among all 420,000 compounds or so, about 64,000 (15%) were called active. Inconclusive results (about 27%) are left out. The call rests on the fitted dose curve; in most records, active means well fitted inhibition curve with a large enough effect; inconclusive means small, poorly fitted or top-dose-only effect; inactive means flat fitted curve, though single readings scatter. These entries were drawn from the full list. A call without a number means that no potency is given here.
Potency means the concentration at half of the fitted maximal effect.

The experiment in a line: qHTS for Inhibitors of human tyrosyl-DNA phosphodiesterase 1 (TDP1): qHTS in cells in absence of CPT. Further: nearly all actives have a fitted effect of over 55% in size. The settings on record: DT40 Tdp1-/- hTDP1 cells, no CPT, ATP luminescence, 48 h; activity change, negative = growth inhibition: at 46.2 µM (top of the series). An outline of the steps: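 Chicken DT40 Tdp1-/- cells complemented with human TDP1, screened without camptothecin (DMSO vehicle only), 400 cells/well. Compounds pin-transferred, cells incubated at 37 °C for at least 48 hr. Growth read as ATP-dependent luminescence (CellTiter-Glo, 30 min at RT).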
On the technique in general: qHTS replaces the single test concentration by a dilution series.
In the case of `CC(=O)NC(c1ccccc1)c1nc(-c2ccccc2C)cs1` (configuration not stated), the Potency result was “inactive”.

As to `COc1cccc(NC(=O)NCCN2CCCCC2)c1`, the Potency result was “inactive”.

With `Cc1ccc(CNC(=O)CC2Sc3ccccc3NC2=O)cc1` (configuration not stated), the Potency entry was “inactive”.

On to `COc1cc(NC(=O)CCS(=O)(=O)c2ccc3c(c2)oc(=O)n3C)cc(OC)c1`, for which the Potency result was “inactive”.

`Cc1cc(C)cc(NC(=O)COc2coc(CN3CCN(c4ccccc4)CC3)cc2=O)c1`: the Potency entry was “inactive”.

For the compound `CCC(c1nc2ccccc2[nH]1)n1c(=O)c(-c2cccs2)nc2ccccc21` (configuration not stated), the Potency was 18.4 µM (active).

Turning to `O=C(Nc1cccc(C(=O)N2CCCC2)c1)c1ccccc1`, the Potency result is “inactive”.

In the case of `Cc1cccc(-n2ncc3c(=O)[nH]c(SCC(=O)Nc4cc(C)on4)nc32)c1`, the Potency result was “inactive”.

On to `O=C(Cc1ccccc1)Nc1ccc(C(=O)Nc2ccccc2C(=O)O)cc1`, for which the Potency entry is “inactive”.

With `Cc1ccc(C(=O)NCCc2nnc(SCC(=O)Nc3cccc(C(=O)O)c3)n2C)cc1`, the Potency entry was “inactive”.

`CCOC(=O)N1CCN(C(=O)C2CCN(c3ncnc4c3sc3cccc(F)c34)CC2)CC1`: the Potency was 5.8 µM (active).

`COc1ccc(COC(=O)NC(C(=O)O)c2ccccc2)cc1` (configuration not stated): the Potency entry was “inactive”.

With `Cc1cc(S(=O)(=O)N2CCOCC2)ccc1OCC(=O)N1CCOCC1`, the Potency entry is “inactive”.

With `Cc1ccc(-c2nnc(SCc3ccccc3C)o2)cc1`, the Potency result is “inactive”.

As for `COc1ccc(CN(C)CCn2cc(C(=O)N3CCSCC3)nn2)cc1C`, the Potency result is “inactive”.

Regarding `O=c1cc(Cl)c2ccccc2n1-c1ccccc1`, the Potency entry was “inactive”.

For the compound `O=C(Cn1nc(C(=O)O)c2ccccc2c1=O)Nc1ccc(F)cc1`, the Potency entry is “inactive”.

`C=CCOC(=O)C1=C(C)NC(SCC(=O)OCC)=C(C#N)C1c1ccc(C)cc1` (configuration not stated): the Potency entry is “inactive”.

On to `CC(C)(C)OC(=O)N(Cc1ccccc1)Cc1ccc(OCc2cccc(NC(=O)c3ccccc3)c2)cc1`, for which the Potency was 18.4 µM (active).

For `NNC(=O)c1ccc(COCC(F)(F)C(F)F)cc1`, the Potency entry was “inactive”.

With `O=S(=O)(O)c1nc2ccccc2n1Cc1ccc(Cl)cc1`, the Potency entry was “inactive”.

Take `O=C(O)C1CCCN1S(=O)(=O)c1ccc(Br)cc1` (configuration not stated): the Potency result was “inactive”.

With `Cc1cc(NC(=O)CCC(=O)N(c2ccccc2)C(C(=O)NC2CCCC2)c2ccncc2)no1` (configuration not stated), the Potency result is “inactive”.

For the compound `COc1ccc(C2Nc3ccc(NC(=O)COC(C)=O)cc3C(=O)N2Cc2ccccc2)cc1COc1ccc(NC(C)=O)cc1` (configuration not stated), the Potency was 12.6 µM (active).

As for `CCC1(C2CCN(C(=O)c3cccc(F)c3F)CC2)NC(=O)N(CCc2scnc2C)C1=O` (configuration not stated), the Potency result was “inactive”.

Take `N#Cc1ccc(C(=O)Nc2cccc3cccnc23)c(F)c1`: the Potency result is “inactive”.

As to `Oc1ccccc1-c1nc2ccc(Cl)cn2c1Nc1ccc2c(c1)OCCO2`, the Potency is 23.1 µM (active).

With `NC(=O)CSc1nc2c(oc3ccccc32)c(=O)n1Cc1ccccc1`, the Potency entry is “inactive”.

As to `Cc1ccnc(N2CCCC(C(=O)NC3CC3)C2)n1` (configuration not stated), the Potency result is “inactive”.

Turning to `Cc1ccc(C(=O)COC(=O)CCCC(=O)NC2CCCCC2)cc1[N+](=O)[O-]`, the Potency result was “inactive”.

Take `N#Cc1cccc(CN2CCC(=O)N(CCO)CC2)c1`: the Potency result is “inactive”.

For `CCOC(=O)C1C(c2ccc(O)cc2)NC(=O)NC1(O)C(F)(F)F` (configuration not stated), the Potency result was “inactive”.

Consider `Cc1ccc(C(=O)CSc2ccccc2C(=O)O)cc1`, for which the Potency entry was “inactive”.

For the compound `Cc1ccc(NC(=O)COC(=O)CN2CCCCCC2=O)c(C)c1`, the Potency result was “inactive”.

For the compound `CCCC(=O)C1CCN(Cc2ccccc2)CC1`, the Potency result was “inactive”.

Regarding `CC(C)c1nc2cc(C(=O)NC(C)c3cnn(C)c3)ccc2o1` (configuration not stated), the Potency result is “inactive”.

With `CCOC(=O)C1C(=O)OC2(CCCC2)C1C(=O)OCC` (configuration not stated), the Potency result was “inactive”.

Regarding `Cc1ccc(C(=O)NCC(=O)OCC(=O)NC2CCCCCCC2)cc1`, the Potency result was “inactive”.

Consider `O=C(NCc1nnnn1-c1ccc(Cl)cc1)c1ccc2c(c1)OCO2`, for which the Potency result was “inactive”.

As to `CCCCC12CN3CC(C)(CN(C1)C3c1ccc(O)c(OC)c1)C2=O` (configuration not stated), the Potency result was “inactive”.

Take `O=C(C(Cl)Cl)N1CCN(c2ccccn2)CC1`: the Potency result was “inactive”.

As for `CN(CC(=O)Nc1c(Cl)cccc1Cl)C(=O)CC1OC(=O)c2ccccc21` (configuration not stated), the Potency result was “inactive”.

`O=C(Nc1cnccn1)c1cccnc1`: the Potency result is “inactive”.

As for `O=[N+]([O-])c1ccc(O)c(/C=N/Nc2ccccc2[N+](=O)[O-])c1`, the Potency is 18.4 µM (active).

Take `Nc1nc(N)c(N=O)c(N)n1`: the Potency result was “inactive”.

As for `CC1(C(=O)Nc2cccc3cccnc23)CCN1C(=O)CCC1CCCC1` (configuration not stated), the Potency was 16.4 µM (active).

On to `Cc1ccccc1NC(=O)C1CCN(C(=O)NC2CCCCC2)CC1`, for which the Potency entry was “inactive”.

For `CSCC[C@H](NC(=O)CCCn1nnc2ccccc2c1=O)C(=O)O`, the Potency entry is “inactive”.

For the compound `COc1ccc(S(=O)(=O)N2CCN(CC(=O)NCC3(N4CCOCC4)CCCCC3)CC2)cc1`, the Potency result was “inactive”.

Regarding `O=c1oc2ccccc2cc1-c1csc(Nc2ccc(O)cc2)n1`, the Potency was 8.2 µM (active).

Take `Cc1noc(C)c1CSc1nnc2ccc3ccccc3n12`: the Potency entry was “inactive”.

In the case of `CCOC(=O)c1ccc2c(c1)nc(SCC(=O)NC(C)C)n2CC`, the Potency entry was “inactive”.

As for `CC(C)N1C(=O)N(c2ccccc2)C(C)(O)CC1(C)C` (configuration not stated), the Potency entry was “inactive”.

As to `O=c1[nH]n2c(-c3ccccc3)nc(O)c2c2ccccc12`, the Potency entry is “inactive”.

With `COc1cccc(N2C(=O)CN(Cc3ccccc3)C2=S)c1`, the Potency entry was “inactive”.

Consider `CCn1cc(C(=O)NCc2ccccc2)c(=O)c2cc(S(=O)(=O)N3CCCCC3)ccc21`, for which the Potency was 7.31 µM (active).

As to `Cc1ccc(CN2CC(C(=O)NNC(=O)Cn3ccc(C(F)(F)F)n3)CC2=O)cc1` (configuration not stated), the Potency entry was “inactive”.

Take `CC(C)(C)C(=O)c1c(N)[nH]c(C(=O)c2ccccc2)c1-c1ccc(F)cc1`: the Potency result is “inactive”.

Consider `CC(C)c1ccc(NC(=O)NC2CCCCC2)cc1`, for which the Potency was 20.6 µM (active).

Take `CC(C)C(=O)Nc1ccc(C(=O)NNC(=O)c2cccs2)cc1`: the Potency entry was “inactive”.

For `COc1ccc(N2CCN(C(=O)CCc3nc(-c4ccc(C)cc4)no3)CC2)cc1`, the Potency result is “inactive”.

As to `CCCCNC(=O)CCn1c(=O)c2ccccc2n(Cc2cc(C)ccc2C)c1=O`, the Potency result was “inactive”.

With `COc1ccc(Br)cc1CN(C)C(=O)C1CC(=O)N(C2CCCC2)C1` (configuration not stated), the Potency is 23.1 µM (active).

Take `N#C/C(C(=O)N1CCOCC1)=C1/SC(Cc2ccc(F)cc2)C(=O)N1c1ccccc1` (configuration not stated): the Potency result was “inactive”.

Take `COC(=O)C[C@H]1C=C[C@@H](NS(=O)(=O)c2ccc(C)cc2)[C@@H](CO)O1`: the Potency result is “inactive”.

`CCOc1c(Nc2cccc(Cl)c2)c(=O)c1=O`: the Potency result was “inactive”.

Take `CCOC(=O)C1=C(N)N2C(=O)C(C)SC2=C(C(=O)OCC)C1c1cc(OC)c(OC)c(OC)c1` (configuration not stated): the Potency result is “inactive”.
